From the supplement of paper PMC10849652
The full data set covers some 7,900 targets. This sample favours those with a hit. About 0.6% of all pairs of compound and target were hits.

Legend:
Assay in all cases: log2 fold change, soluble protein after heating vs DMSO (PISA); higher = thermal stabilisation; K562 cells, 10 uM, 30 min; active = over 0.2 and 3.5 SD of the protein, either way, in both replicates (recomputed)
erlotinib = compound: C#Cc1cccc(Nc2ncnc3cc(OCCOC)c(OCCOC)cc23)c1 [erlotinib]
Method in brief: (§1)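 K562 cells at 2×10^6 cells/mL were exposed to 10 μM compound for 30 min, then aliquots were heated for 3 min across 48°C-58°C, pooled, and extracted in PBS containing 0.5% NP-40 at 4°C. The supernatant after 21,000xg for 90 min was taken as soluble protein and measured by TMTpro 16plex LC-MS/MS with channel sums equalised. Thermal stability is reported relative to control samples, with values from duplicates. Fold changes are given on a log2 scale.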

[1] = compound: C/C(=N\NC(=O)C1=CC(=CC=C1)S(=O)(=O)N2CCOCC2)/C3=C(C=CC(=C3)Cl)O
Method in brief: as §1

[2] = compound: C1=CC(=C(C=C1Cl)C2=NC3=NC=CN=C3C(=N2)NC4=CC=NC=C4)F
Method in brief: as §1

[3] = compound: C1=CC(=CC=C1C2=NC3=C(N2)C=C(C=C3)C(=O)N)OC4=CC=C(C=C4)Cl
Method in brief: as §1

[4] = compound: C1=CC2=C(C=CC(=C2)/C=C\3/C(=O)NC(=NCC4=CC=CS4)S3)N=C1
Method in brief: as §1

[5] = compound: C1=CC2=NC=CN=C2C=C1/C=C/3\C(=O)NC(=O)S3
Method in brief: as §1

[6] = compound: C1=CC=C(C=C1)C2=NC(=C(N2)C3=CC=NC=C3)C4=CC(=C(C=C4)Cl)O
Method in brief: as §1

[7] = compound: C1=CC=C2C(=C1)C3=NNC4=CC=CC(=C43)C2=O
Method in brief: as §1

[8] = compound: C1CCN(C1)C(=O)NC2=CC=CC(=C2)NC3=NC=C(C(=N3)NCCC4=CN=CN4)Br
Method in brief: as §1

[9] = compound: C1CN(CCC1(CC2=CC=C(C=C2)Cl)N)C3=NC=NC4=C3C=CN4
Method in brief: as §1

IRAK-1-4 Inhibitor I = compound: C1COCCN1CCN2C3=CC=CC=C3N=C2NC(=O)C4=CC(=CC=C4)[N+](=O)[O-] [IRAK-1-4 Inhibitor I]
Method in brief: as §1

ibrutinib = compound: C=CC(=O)N1CCC[C@@H](n2nc(-c3ccc(Oc4ccccc4)cc3)c3c(N)ncnc32)C1 [ibrutinib]
Method in brief: as §1

[10] = compound: CC(=O)c1cnc2ccc(-c3cc(Cl)c(O)c(Cl)c3)nc2c1N[C@H]1CC[C@H](CN(C)C)CC1
Method in brief: as §1

ralimetinib = compound: CC(C)(C)Cn1c(N)nc2ccc(-c3[nH]c(C(C)(C)C)nc3-c3ccc(F)cc3)nc21 [ralimetinib]
Method in brief: as §1

[11] = compound: CC(C)(O)CC(=O)NCCn1ccc2ncnc(Nc3ccc(Oc4cccc(C(F)(F)F)c4)c(Cl)c3)c21
Method in brief: as §1

[12] = compound: CC(C)C1=C2N=C(C=C(N2N=C1)NCC3=CC=CC=C3)NCCCCCCN
Method in brief: as §1

[13] = compound: CC(C)C[C@@H](C=O)NC(=O)[C@H](CC(C)C)NC(=O)[C@H](CC(C)C)NC(=O)OCc1ccccc1
Method in brief: as §1

pinometostat = compound: CC(C)N(C[C@H]1O[C@@H](n2cnc3c(N)ncnc32)[C@H](O)[C@@H]1O)[C@H]1C[C@@H](CCc2nc3cc(C(C)(C)C)ccc3[nH]2)C1 [pinometostat]
Method in brief: as §1

[14] = compound: CC1=C(C(CC(=O)N1)C2=CC=C(C=C2)C(F)(F)F)C(=O)NC3=C(C=C4C(=C3)C=NN4)F
Method in brief: as §1

[15] = compound: CC1=C(C2=C(C=C1)C(=O)C3=CC=CC=C3N2CCCN)C
Method in brief: as §1

Measured: log2 fold change

NFATC2IP (UniProt Q8NCF5)
Sequence of UniProt Q8NCF5 (Q8NCF5 whole entry, looked up): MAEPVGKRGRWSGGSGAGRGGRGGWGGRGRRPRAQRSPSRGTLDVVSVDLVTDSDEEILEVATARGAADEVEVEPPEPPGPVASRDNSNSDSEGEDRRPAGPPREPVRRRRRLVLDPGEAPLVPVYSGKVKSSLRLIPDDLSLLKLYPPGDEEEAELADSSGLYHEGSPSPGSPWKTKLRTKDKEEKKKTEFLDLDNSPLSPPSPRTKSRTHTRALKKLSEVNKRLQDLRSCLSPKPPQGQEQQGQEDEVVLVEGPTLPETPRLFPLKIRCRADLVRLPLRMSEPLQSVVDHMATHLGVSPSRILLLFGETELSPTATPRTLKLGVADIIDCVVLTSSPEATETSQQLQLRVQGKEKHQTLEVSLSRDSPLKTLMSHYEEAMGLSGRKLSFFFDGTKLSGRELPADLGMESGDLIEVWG
inactive: erlotinib -0.051 | [1] 0.131 | [2] -0.034 | [3] 0.014 | [4] 0.018 | [5] 0.085 | [6] -0.029 | [7] -0.014 | [8] -0.117 | [9] 0.061 | IRAK-1-4 Inhibitor I -0.014 | ibrutinib -0.036 | [10] -0.051 | ralimetinib -0.003 | [11] -0.224 | [12] -0.161 | [13] -0.006 | pinometostat -0.032 | [14] 0.069 | [15] -0.022

OXSR1 (UniProt O95747)
Sequence of UniProt O95747 (O95747 whole entry, looked up): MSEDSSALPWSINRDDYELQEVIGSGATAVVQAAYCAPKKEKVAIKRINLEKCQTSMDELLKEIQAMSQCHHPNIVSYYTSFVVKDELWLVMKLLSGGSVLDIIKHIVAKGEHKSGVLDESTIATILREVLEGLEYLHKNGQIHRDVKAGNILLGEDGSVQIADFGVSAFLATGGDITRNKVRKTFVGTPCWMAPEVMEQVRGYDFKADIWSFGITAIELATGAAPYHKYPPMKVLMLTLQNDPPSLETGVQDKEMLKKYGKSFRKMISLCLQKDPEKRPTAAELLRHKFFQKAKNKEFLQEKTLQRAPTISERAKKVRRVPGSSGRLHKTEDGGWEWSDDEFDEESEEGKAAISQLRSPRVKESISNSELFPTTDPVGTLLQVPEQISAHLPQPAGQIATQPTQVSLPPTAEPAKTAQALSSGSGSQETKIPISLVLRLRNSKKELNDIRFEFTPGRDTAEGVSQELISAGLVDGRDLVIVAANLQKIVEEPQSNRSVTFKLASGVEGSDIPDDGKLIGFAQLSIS
inactive: erlotinib 0.042 | [1] 0.091 | [2] -0.024 | [3] -0.056 | [4] 0.106 | [5] 0.004 | [6] 0.039 | [7] 0.054 | [8] -0.008 | [9] 0.007 | IRAK-1-4 Inhibitor I 0.014 | ibrutinib -0.022 | ralimetinib 0.045 | [11] -0.115 | [12] -0.111 | [13] -0.05 | pinometostat 0.026 | [14] 0.02 | [15] 0.106
active: [10] -0.341

NAA11 (UniProt Q9BSU3)
Sequence of UniProt Q9BSU3 (Q9BSU3 whole entry, looked up): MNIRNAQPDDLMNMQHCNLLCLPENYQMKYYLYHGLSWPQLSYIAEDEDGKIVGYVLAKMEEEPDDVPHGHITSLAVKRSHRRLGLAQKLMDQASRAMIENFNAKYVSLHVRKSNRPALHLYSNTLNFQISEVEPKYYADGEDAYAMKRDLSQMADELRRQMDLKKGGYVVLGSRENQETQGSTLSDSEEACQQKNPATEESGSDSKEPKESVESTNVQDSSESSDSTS
inactive: erlotinib -0.023 | [1] -0.012 | [2] -0.033 | [3] 0.06 | [4] 0.158 | [5] -0.207 | [6] -0.023 | [7] -0.032 | [8] -0.108 | [9] 0.167 | IRAK-1-4 Inhibitor I 0.035 | ibrutinib 0.049 | [10] -0.102 | ralimetinib -0.024 | [11] -0.042 | [12] -0.075 | [13] 0.072 | pinometostat -0.131 | [14] -0.007 | [15] 0

NCAPD2 (UniProt Q15021)
Sequence of UniProt Q15021 (Q15021 whole entry, looked up): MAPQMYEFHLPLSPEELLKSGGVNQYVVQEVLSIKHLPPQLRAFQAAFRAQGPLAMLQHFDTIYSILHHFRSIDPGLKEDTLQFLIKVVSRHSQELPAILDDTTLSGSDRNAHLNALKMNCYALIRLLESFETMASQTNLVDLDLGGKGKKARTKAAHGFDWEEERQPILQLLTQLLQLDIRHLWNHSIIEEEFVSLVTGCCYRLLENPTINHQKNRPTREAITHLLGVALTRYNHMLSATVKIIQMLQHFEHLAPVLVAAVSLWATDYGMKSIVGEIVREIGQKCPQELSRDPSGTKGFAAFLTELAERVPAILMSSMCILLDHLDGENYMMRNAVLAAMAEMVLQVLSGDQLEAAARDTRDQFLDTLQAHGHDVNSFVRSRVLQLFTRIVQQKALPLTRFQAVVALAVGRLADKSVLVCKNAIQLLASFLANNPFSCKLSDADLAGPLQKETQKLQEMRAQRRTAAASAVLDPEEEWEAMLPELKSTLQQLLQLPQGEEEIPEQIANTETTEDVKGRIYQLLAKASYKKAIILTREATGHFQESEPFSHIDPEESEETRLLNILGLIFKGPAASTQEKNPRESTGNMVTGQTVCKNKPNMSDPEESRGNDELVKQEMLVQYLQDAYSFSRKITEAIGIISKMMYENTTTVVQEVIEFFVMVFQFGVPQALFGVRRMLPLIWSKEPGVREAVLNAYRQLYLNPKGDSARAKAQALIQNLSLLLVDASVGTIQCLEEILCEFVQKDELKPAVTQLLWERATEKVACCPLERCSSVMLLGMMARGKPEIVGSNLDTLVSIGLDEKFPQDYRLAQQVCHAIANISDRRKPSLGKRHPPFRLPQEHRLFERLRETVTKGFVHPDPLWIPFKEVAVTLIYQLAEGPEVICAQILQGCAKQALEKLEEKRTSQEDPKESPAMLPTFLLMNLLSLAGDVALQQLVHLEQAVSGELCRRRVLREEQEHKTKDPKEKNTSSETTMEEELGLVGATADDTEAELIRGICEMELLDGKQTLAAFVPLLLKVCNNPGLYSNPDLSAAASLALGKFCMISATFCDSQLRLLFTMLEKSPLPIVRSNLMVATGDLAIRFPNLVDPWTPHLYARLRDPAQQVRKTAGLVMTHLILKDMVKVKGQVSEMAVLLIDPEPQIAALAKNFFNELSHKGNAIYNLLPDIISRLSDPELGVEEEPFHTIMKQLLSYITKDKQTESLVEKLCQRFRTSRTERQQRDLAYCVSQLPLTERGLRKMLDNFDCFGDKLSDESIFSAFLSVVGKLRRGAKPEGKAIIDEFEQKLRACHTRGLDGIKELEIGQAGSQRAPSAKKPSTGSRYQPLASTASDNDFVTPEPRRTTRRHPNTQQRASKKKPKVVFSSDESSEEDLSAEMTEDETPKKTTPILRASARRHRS
inactive: erlotinib 0.029 | [1] 0.107 | [2] 0.005 | [3] -0.05 | [4] 0.024 | [5] 0.04 | [6] 0.013 | [7] 0.022 | [8] -0.001 | [9] -0.103 | IRAK-1-4 Inhibitor I -0.101 | ibrutinib -0.067 | [10] 0.097 | ralimetinib 0.048 | [11] -0.151 | [12] -0.208 | [13] 0.054 | pinometostat 0.039 | [14] -0.012 | [15] -0.036
